Source: PubChem BioAssay (National Center for Advancing Translational Sciences (NCATS))
Most compounds without a hit are left out; they make up all but 1.6% or so of the library.
gsp antag – gsp mutant antagonism | Potency, µM (doses to about 76.9 µM), usual class: inhibitors | gsp-mutant cells, cAMP HTRF, 30 min | hit rate 0.4% among 340,000; calls by dose curve; cell line not stated here;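 note: intracellular cAMP measured with PDE inhibitor Ro 20-1724 present during compound exposure; nearly all actives have a fitted effect of over 65% in size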
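G418-selected cells were plated in DMEM/10% FBS for 16-24 h at 37C, then treated with compounds plus the PDE inhibitor […] (300 uM solution added) for 30 min at 37C. Intracellular cAMP was measured by HTRF after 30 min lysis at room temperature.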
KCNH2 3.1 inh – inhibitors of human KCNH2 3.1 potassium channel isoform. activity change, % (tested at about 1.8 µM). U2OS KCNH2 3.1, thallium flux FluxOr; stronger effect = lower value. hit rate 0.95% among 340,000;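 active = maximum activity change below -70%; inconclusive = maximum activity change from -70% to -50%; inactive = maximum activity change above -50%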;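 note: thallium influx rate constant from kinetic fluorescence after stimulation buffer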
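Normalized rate constant (relative to positive and negative DMSO controls) derived from a 2 min kinetic fluorescence read after stimulation; U2OS cells expressing the 3.1 isoform via virus at 1.77 x 10^8 /mL.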
pAkt inh – Akt phosphorylation inhibition; Neuro2A IGF-stimulated pAkt S473 HTRF, 20 min; stronger effect = lower value; activity change, % for hits at 50 µM; hit rate 0.32% among 360,000; in the data active = activity change below about -80%; inconclusive = mostly about -51% to -80%
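Single-point screen (50 µM final compound) in Neuro2A cells stimulated 20 min with 6 nM IGF at 37 deg C. After lysis, Ser473-phosphorylated Akt read by HTRF (ex 330 nm, em 615/665 nm) as the 665/615 ratio.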
Glioma ERSR ind – ER stress response induction in glioma | U87-MG GRP78 promoter luciferase reporter, 16 h | Potency, µM, usual class: activators | hit rate 0.02% among 420,000 | AID 602332; active = well fitted activation curve with a large enough effect; inconclusive = small, poorly fitted or top-dose-only effect; inactive = no such curve, though single readings can be large or run the other way; note: series mostly up to about 76 µM; nearly all actives have a fitted effect of over 35% in size
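ERSR induction read as luciferase luminescence (Bright-Glo, 10 min at room temperature) in stably transfected human U87-MG glioma cells exposed to compounds for 16 h, using GRP78 as sensor.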
KCNH2 WT inh – inhibitors of human wildtype KCNH2 potassium channel; Q12809; U2OS, BacMam KCNH2, thallium flux FluxOr; stronger effect = lower value; activity change, % at 1.84 µM; hit rate 0.37% among 340,000; AID 720551;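 active = maximum activity change below -70%; inconclusive = maximum activity change between -70% and -50%; inactive = maximum activity change above -50%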
Target sequence (Q12809 whole entry, looked up): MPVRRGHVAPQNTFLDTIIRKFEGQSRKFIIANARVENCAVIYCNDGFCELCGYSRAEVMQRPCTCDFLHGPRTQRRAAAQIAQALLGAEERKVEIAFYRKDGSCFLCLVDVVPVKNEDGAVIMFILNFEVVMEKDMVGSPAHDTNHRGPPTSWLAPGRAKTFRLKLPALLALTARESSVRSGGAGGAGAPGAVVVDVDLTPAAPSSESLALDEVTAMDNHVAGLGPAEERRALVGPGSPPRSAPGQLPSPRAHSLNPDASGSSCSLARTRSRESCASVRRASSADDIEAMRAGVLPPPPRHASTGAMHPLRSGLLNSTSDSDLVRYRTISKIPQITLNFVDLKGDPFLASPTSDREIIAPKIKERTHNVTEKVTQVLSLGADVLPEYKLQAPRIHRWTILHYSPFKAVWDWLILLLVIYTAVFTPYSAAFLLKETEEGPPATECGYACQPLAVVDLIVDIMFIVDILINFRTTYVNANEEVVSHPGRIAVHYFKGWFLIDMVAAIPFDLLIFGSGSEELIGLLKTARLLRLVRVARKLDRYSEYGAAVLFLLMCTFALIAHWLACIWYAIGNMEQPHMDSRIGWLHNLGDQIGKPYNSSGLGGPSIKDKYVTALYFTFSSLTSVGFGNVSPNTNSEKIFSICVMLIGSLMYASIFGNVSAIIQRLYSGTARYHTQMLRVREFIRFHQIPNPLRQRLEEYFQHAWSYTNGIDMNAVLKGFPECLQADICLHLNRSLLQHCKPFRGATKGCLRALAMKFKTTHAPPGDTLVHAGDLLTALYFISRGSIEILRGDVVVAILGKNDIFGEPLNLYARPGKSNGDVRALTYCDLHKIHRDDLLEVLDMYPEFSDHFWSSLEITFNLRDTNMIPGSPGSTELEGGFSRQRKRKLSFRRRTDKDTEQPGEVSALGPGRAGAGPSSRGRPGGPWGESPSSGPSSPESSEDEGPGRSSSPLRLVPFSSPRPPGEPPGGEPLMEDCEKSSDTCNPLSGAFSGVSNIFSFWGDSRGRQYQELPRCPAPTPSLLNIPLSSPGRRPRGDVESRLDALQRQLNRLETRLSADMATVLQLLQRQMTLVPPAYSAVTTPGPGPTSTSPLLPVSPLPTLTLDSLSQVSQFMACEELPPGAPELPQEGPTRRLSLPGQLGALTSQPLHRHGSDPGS
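U2OS cells transduced with wild-type KCNH2 virus are loaded with FluxOr dye for 45 min, and thallium flux is measured in kinetic reads before and after stimulation buffer. Rate constants are normalized to DMSO controls.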
gsp agonist – activates gsp, the McCune-Albright syndrome mutation; gsp mutant cells, cAMP HTRF, 30 min; Potency, µM (titrated, usually from 76.9 µM), hits mostly activators; hit rate 0.13% among 340,000; AID 624287; active = well fitted activation curve with a large enough effect; inconclusive = small, poorly fitted or top-dose-only effect, or another doubt; inactive = no such curve, though single readings can be large or run the other way; cell line not stated here;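 note: phosphodiesterase inhibitor Ro 20-1724 added with compounds to block cAMP breakdown; nearly all actives have a fitted effect of over 60% in size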
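Cells in DMEM/10% FBS with G418 were pretreated with compounds in DMSO plus […] (300 uM stock) for 30 min at 37C. cAMP was measured by HTRF (cAMP-d2 plus anti-cAMP antibody-K) after 30 min at room temperature.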
Hits are given with their value; n = inactive; u = inconclusive; x = no result given; [ ] = another dose, or the depositor's remark.

SMILES | gsp antag | KCNH2 3.1 inh | pAkt inh | Glioma ERSR ind | KCNH2 WT inh | gsp agonist
N#C/C(=C\c1ccccc1C(F)(F)F)C(=O)Nc1ccccc1 | n | -177 | n | n | n | n
COc1ccc(-n2c(CNC(=O)c3cccc(OC)c3OC)nnc2SC)cc1 | x | x | x | n | x | x
COc1ccc(-c2nc3cc(C)ccc3cc2CN(C(=O)c2ccc(C)s2)C2CC2)cc1OC | x | x | x | n | x | x
c1ccc(-c2c(-c3ccccc3)n(Cc3ccco3)c3ncnc(NCCCn4ccnc4)c23)cc1 | n | x | n | n | n | n
CCC1(C2CCN(C(=O)c3ccc(C)cc3C)CC2)NC(=O)N(CCc2scnc2C)C1=O (stereo not given) | x | x | x | n | x | x
OCCC1CN(Cc2ccc(-n3cccn3)cc2)CCN1Cc1ccccc1 (stereo not given) | n | n | n | n | n | n
C/C(=N/O)c1ccc2c(c1)OCCOCCOc1cc(/C(C)=N/O)ccc1OCCOCCO2 | n | -74 | n | n | n | n
Nc1[nH]c(=S)[nH]c(=O)c1N | x | x | x | n | x | x
CCOc1ccc(CN2CCN(Cc3cnc(-c4ccccc4)s3)CC2CCO)cc1 (stereo not given) | n | -97.2 | n | n | -96.0 | n
CCOC(=O)C1(CCOc2ccccc2)CCN(Cc2cccs2)CC1 | n | -86 | n | n | u | n[15.4 µM]
CCOC(=O)C1(CCOc2ccccc2)CCN(Cc2cccn2-c2ncccn2)CC1 | n | -101 | n | n | -90 | n
CCC(CC)c1nnc(NC(=O)c2nc3nc(C)cc(C)n3n2)s1 | n | -109.8 | x | n | n | n
C(/C=C/c1ccccn1)=C\c1ccccc1 | n | -81 | n | n | n | n
Clc1cccc(-c2cc3nc4c(c(NCc5ccco5)n3n2)CCCC4)c1 | n | -100.9 | n | n | n | n
COc1ccccc1NC(=S)NC1CCCCC1 | n | n | n | n | n | 20µM
CCc1ccc(CN2CCC(Oc3cc(C(=O)NC4CC4)ccc3OC)CC2)cc1 | x | -97.3 | n | n | -108.2 | n
CCOC(=O)c1c(C)[nH]c(C)c1C(=O)COC(=O)c1nn(CC)c(=O)c2ccccc12 | x | n | n | n | -102 | n
C/C(=N\O)c1ccc2c(c1)OCCO2 | n | n | n | n | n | n
c1ccc(OCCOCCN2CCN(C(c3ccccc3)c3ccccc3)CC2)cc1 | n | -86.4 | n | n | -78.2 | n
O=C(COc1cccc2ccccc12)N/N=C/c1ccc(Sc2nc3ccccc3s2)o1 | n | n | n | n | n | n
CCN(Cc1ccncc1)Cc1ccc2c(c1)CN(C(=O)c1ccc(C#CC(C)(C)O)o1)CCO2 | x | x | x | n | x | x
CCn1c(C)nc2cc(C(=O)OC(C(F)(F)C(F)F)C(F)(F)C(F)F)ccc21 | 22µM | n | n | n | n | n
COc1ccc(CC2(CO)CCN(Cc3cnn(-c4ccc(F)cc4)c3)CC2)cc1 | n | n | n | n | n | n
O=C(NC1CCCC1)c1cn(C2CCCN(Cc3ccc4c(c3)OCCO4)C2)nn1 (stereo not given) | x | x | x | n | x | x
COc1ccc(-c2cc(C(=O)N3CCc4c(cnc(C)c4CNC(=O)c4ccsc4)C3)[nH]n2)cc1 | x | x | x | n | x | x
SMILES | gsp antag | KCNH2 3.1 inh | pAkt inh | Glioma ERSR ind | KCNH2 WT inh | gsp agonist
N=c1c2c(-c3ccccc3)c(-c3ccccc3)n(Cc3ccco3)c2ncn1CCCn1ccnc1 | n | -71 | n | n | n | n
Cc1cc(C(C)(C)C)c(O)c(C(C)(C)C)c1 | n | n | n | n | n | x
CCOC(=O)c1nn(-c2ccccc2)c(=O)cc1SC(C)C | n | -72 | n | n | n | n
O=C(Nc1cccc(-c2cccc(F)c2)c1)C1CCN(CC2CCOC2)CC1 (stereo not given) | n | -79 | n | n | n | n
O=C(Cn1nnc(-c2cccs2)n1)NCc1cccs1 | n | n | n | n | n | n[15.4 µM]
O=C(Cc1cccc2ccccc12)N/N=C/c1ccc(Sc2nc3ccccc3s2)o1 | n | n | -112.2% | n | n | n
COc1ccc(CCN(C)Cc2cc(-c3cncnc3)ccc2O)cc1OC | x | x | x | n | x | x
O=C(CSc1nc2ccccc2c(=O)n1-c1ccccc1F)Nc1ccc2c(c1)CCC2 | n | n | n | n | n | n
CC[C@@H](C)[C@@H](O)[C@H](C)C(=O)[C@H](C)/C=C(\C)C[C@H](C)[C@@H]1OC(=O)[C@H]1CC | x | x | x | n | x | x
COc1ccc([C@H]2[C@H](C(=O)C(C)(C)C)N3N=Cc4ccccc4C3[C@]23N=C(c2ccccc2)OC3=O)cc1 (stereo not given in full) | n | n | n | n | n | n
COc1ccc(-c2nc3ccc(C4=C(C)CC(=O)NN4)cc3[nH]2)cc1 | x | x | x | n | x | x
Brc1cc2c(cc1Br)OCCOCCOCCOCCO2 | n | n | n | n | n | n[15.4 µM]
COc1ccc(NC(=O)c2c([N+](=O)[O-])c(C(C)(C)C)nn2C)cc1 | n | -81.3 | n | n | n | n
N#C/C(=C/c1ccc(N2CCCCC2)o1)C(=O)Nc1ccc2ccccc2c1 | n | -72 | n | n | n | n
CSCC[C@H](NC(=O)COc1ccc(Cl)cc1)c1nc2ccccc2[nH]1 | 7.9µM | n | n | n | n | n[15.4 µM]
CC(C)C[C@H]1CNC(=S)N1CC1CCN(CCCC2CCCCC2)CC1 | n | -72 | n | n | n | x
COc1cc(-c2nc(C)cnc2C)cc2c1OCCN(C(=O)Cc1cc(OC)c(OC)c(OC)c1)C2 | x | x | x | n | x | x
COc1ccc(C2/C(=C(\O)c3ccc4c(c3)OCCO4)C(=O)C(=O)N2Cc2cccnc2)cc1 (stereo not given) | n | n | x | n | n | u
Oc1ccc(N=Nc2ccc3c(c2)OCCO3)c2cccnc12 | n | n | n | n | n | n[15.4 µM]
